Where a name gives a salt, the structure may show the parent alone. ± gives the standard deviation of the averaged measurements. In all, about 1,100 compounds were measured (“day of extracellular matrix detachment from plate”: median about 16, lowest 2% from about 10 on). The sample holds the lowest values, similar compounds and a random draw of the others, so the mix is not that of the screen.
Each compound was assayed on RDEB dermal fibroblasts EB71 (assay: day of extracellular matrix detachment from plate (days); higher = delayed detachment (less fibrotic matrix)). Conditions: compound concentration: 10 uM.

| Compound | day of extracellular matrix detachment from plate |
| --- | --- |
| C#C[C@]1(O)CC[C@H]2[C@@H]3CCC4=CC(=O)CC[C@@H]4[C@H]3C(=C)C[C@@]21CC [Etonogestrel] | 20 |
| CC(C)Oc1ccc(-c2nc(-c3cccc4c3CC[C@@H]4NCCO)no2)cc1C#N [Ozanimod (RPC1063)] | 16.3 ± 1.1 |
| Cc1cccc(Nc2ccncc2S(=O)(=O)NC(=O)NC(C)C)c1 [Torsemide] | 15.7 ± 6.3 |
| CN1CCN2c3ncccc3Cc3ccccc3C2C1 (stereo not given) [Mirtazapine] | 12 |
| CN1CCN2c3ccccc3Cc3ccccc3C2C1 (stereo not given) [Mianserin HCl] | 9.67 ± 1.1 |
| NC1=NCC2c3ccccc3Cc3ccccc3N12 (stereo not given) [Epinastine HCl] | 13 |
| C=C[C@]1(C)C[C@@H](OC(=O)CSC(C)(C)CNC(=O)[C@H](N)C(C)C)[C@]2(C)[C@H](C)CC[C@]3(CCC(=O)[C@H]32)[C@@H](C)[C@@H]1O [Valnemulin HCl] | 19 |
| C[C@]12CC[C@@H]3c4ccc(O)cc4CC[C@H]3[C@@H]1CC[C@@H]2OC(=O)CCC1CCCC1 [Estradiol Cypionate] | 13 |
| C[C@@H]1COC(Nc2ccc3ncnc(Nc4ccc(OCc5nccs5)c(Cl)c4)c3c2)=N1 [Varlitinib] | 31 |
| C[C@H](CCC(=O)O)[C@H]1CC[C@H]2[C@@H]3[C@H](O)C[C@@H]4C[C@H](O)CC[C@]4(C)[C@H]3CC[C@]12C [Chenodeoxycholic Acid] | 15.7 ± 6.3 |
| C[C@H](CCC(=O)O)[C@H]1CC[C@H]2[C@@H]3CC[C@@H]4C[C@H](O)CC[C@]4(C)[C@H]3CC[C@]12C [Lithocholic acid] | 15.3 ± 2.3 |
| C[C@H](CCC(=O)O)[C@H]1CC[C@H]2[C@@H]3[C@@H](O)C[C@@H]4C[C@H](O)CC[C@]4(C)[C@H]3CC[C@]12C [Ursodiol] | 10.3 ± 1.1 |
| CO[C@H]1/C=C/O[C@@]2(C)Oc3c(C)c(O)c4c(O)c(c(/C=N/N5CCN(C6CCCC6)CC5)c(O)c4c3C2=O)NC(=O)/C(C)=C\C=C\[C@H](C)[C@H](O)[C@@H](C)[C@@H](O)[C@@H](C)[C@H](OC(C)=O)[C@@H]1C [Rifapentine] | 12 |
| C[C@@H]1CC(=O)NN=C1c1ccc(NN=C(C#N)C#N)cc1 [Levosimendan] | 19.3 ± 6.3 |
| CC[C@@H](CO)NCCN[C@@H](CC)CO [Ethambutol HCl] | 15.3 ± 2.3 |
| Cc1c(C)c2c(c(C)c1O)CC[C@@](C)(CCC[C@H](C)CCC[C@H](C)CCCC(C)C)O2 [Vitamin E] | 17.3 ± 2.5 |
| CCOc1ccccc1OC(c1ccccc1)C1CNCCO1 (stereo not given) [Reboxetine mesylate] | 18 |
| N[C@@H](CC(=O)N1CCn2c(nnc2C(F)(F)F)C1)Cc1cc(F)c(F)cc1F [Sitagliptin phosphate monohydrate] | 18 |
| C#C[C@]1(O)CC[C@H]2[C@@H]3CCc4cc(OC)ccc4[C@H]3CC[C@@]21C [Mestranol] | 10 ± 1.7 |
| C#C[C@]1(O)CC[C@H]2[C@@H]3CCc4cc(O)ccc4[C@H]3CC[C@@]21C [Ethinyl Estradiol] | 14 |
| C#C[C@]1(O)CC[C@H]2[C@@H]3CCC4=CC(=O)CC[C@@H]4[C@H]3CC[C@@]21C [Norethindrone] | 19 |
| CCC(C)(C)c1ccc(CC(C)CN2C[C@@H](C)O[C@@H](C)C2)cc1 (stereo not given in full) [Amorolfine HCl] | 12 |
| Cc1cc(/C=C/C#N)cc(C)c1Nc1ccnc(Nc2ccc(C#N)cc2)n1 [Rilpivirine] | 27 |
| O[C@H]1[C@H](O)[C@@H](O)[C@H](O)[C@@H](O)[C@H]1O [i-Inositol] | 13 |
| CS(=O)(=O)c1ccc(C(=O)Nc2ccc(Cl)c(-c3ccccn3)c2)c(Cl)c1 [Vismodegib (GDC-0449)] | 14.3 ± 1.1 |

| Compound | day of extracellular matrix detachment from plate |
| --- | --- |
| COc1cccc(-c2ccc(NC(=O)C3=C(C(=O)O)CCC3)c(F)c2)c1 [Vidofludimus] | 16.3 ± 1.1 |
| CCOc1cc([C@@H](CS(C)(=O)=O)N2C(=O)c3cccc(NC(C)=O)c3C2=O)ccc1OC | 12.7 ± 2.9 |
| O=C1CC[C@@H](C(=O)N2CSC[C@H]2C(=O)O)N1 [Pidotimod] | 15.3 ± 2.3 |
| CNC[C@H](O)c1ccc(O)c(O)c1 [Epinephrine HCl] | 16.3 ± 4 |
| CNC[C@H](O)c1ccc(O)c(O)c1 [Epinephrine Bitartrate] | 9 |
| NC[C@H](O)c1ccc(O)c(O)c1 [Noradrenaline bitartrate monohydrate] | 16.7 ± 2.3 |
| CNC[C@H](O)c1cccc(O)c1 [Phenylephrine HCl] | 12 |
| CC(C)(C)NCC(O)c1ccc(O)c(CO)c1 (stereo not given) [Salbutamol Sulfate] | 19 |
| CNC[C@@H](O)c1ccc(O)c(O)c1 [L-Adrenaline] | 10 ± 1.7 |
| CC(C)NCC(O)c1ccc(O)c(O)c1 (stereo not given) [Isoprenaline HCl] | 11 ± 1.7 |
| O=C(/C=C/C=C/c1ccc2c(c1)OCO2)N1CCCCC1 [Piperine] | 11 ± 1.7 |
| Cc1ccsc1C(=CCCN1CCC[C@@H](C(=O)O)C1)c1sccc1C [Tiagabine hydrochloride] | 17.2 ± 2 |
| Cc1ccsc1C(=CCCN1CCC[C@@H](C(=O)O)C1)c1sccc1C [Tiagabine] | 17 |
| Cc1c(-c2ccnn2C)cc(C(=O)NCc2ccc(S(C)(=O)=O)cn2)c(=O)n1-c1cccc(C(F)(F)F)c1 [Alvelestat (AZD9668)] | 13.7 ± 1.1 |
| CCCNS(=O)(=O)Nc1ncnc(OCCOc2ncc(Br)cn2)c1-c1ccc(Br)cc1 [Macitentan] | 9.67 ± 1.1 |
| O=C(O)c1cc(=O)c2ccccc2o1 [Chromocarb] | 13 |
| OCC(O)CN1CCN(c2ccccc2)CC1 (stereo not given) [Dropropizine] | 15 |
| C=C1CC[C@H](O)C/C1=C/C=C1\CCC[C@]2(C)[C@@H]([C@H](C)/C=C/[C@H](C)C(C)C)CC[C@@H]12 [Vitamin D2] | 18 |
| CC(=O)/N=c1/sc(S(N)(=O)=O)nn1C [Methazolamide] | 18 |
| O=C1C(O)=C([C@H]2CC[C@H](c3ccc(Cl)cc3)CC2)C(=O)c2ccccc21 [Atovaquone] | 18 |
| CC[C@H](Nc1ncnc2[nH]cnc12)c1nc2cccc(F)c2c(=O)n1-c1ccccc1 [CAL-101 (Idelalisib, GS-1101)] | 22.3 ± 1.1 |
| O=C([O-])C(O)[C@H](O)[C@@H](O)[C@H](O)[C@H](O)CO.O=C([O-])C(O)[C@H](O)[C@@H](O)[C@H](O)[C@H](O)CO.[Ca+2] (stereo not given in full) [Calcium Gluceptate] | 18 |
| S=c1[nH]cnc2nc[nH]c12 [Mercaptopurine (6-MP)] | 15 ± 1.7 |
| O=c1[nH]c(=O)n([C@H]2C[C@H](O)[C@@H](CO)O2)cc1I [Idoxuridine] | 23 |
| COc1cc(OC)c(C(=O)CCCN2CCCC2)c(OC)c1 [Buflomedil HCl] | 20 ± 1.7 |

Reference: the supplement of paper PMC11018630
